Screens (PubChem)
ST2 IL33 inh: inhibitors of human ST2 (IL1RL1) binding to IL-33, primary screen, biochemical, AlphaLISA. Interleukin-1 receptor-like 1 (Homo sapiens), Q01638. AlphaLISA ST2-Fc/biotin-IL-33 interaction, 1 h. inhibition, % for hits at 17 µM. 2.3% of 78,000 active. AID 1259354, 2018; in the data active = inhibition above about 30%
Target sequence (Q01638 whole entry, looked up): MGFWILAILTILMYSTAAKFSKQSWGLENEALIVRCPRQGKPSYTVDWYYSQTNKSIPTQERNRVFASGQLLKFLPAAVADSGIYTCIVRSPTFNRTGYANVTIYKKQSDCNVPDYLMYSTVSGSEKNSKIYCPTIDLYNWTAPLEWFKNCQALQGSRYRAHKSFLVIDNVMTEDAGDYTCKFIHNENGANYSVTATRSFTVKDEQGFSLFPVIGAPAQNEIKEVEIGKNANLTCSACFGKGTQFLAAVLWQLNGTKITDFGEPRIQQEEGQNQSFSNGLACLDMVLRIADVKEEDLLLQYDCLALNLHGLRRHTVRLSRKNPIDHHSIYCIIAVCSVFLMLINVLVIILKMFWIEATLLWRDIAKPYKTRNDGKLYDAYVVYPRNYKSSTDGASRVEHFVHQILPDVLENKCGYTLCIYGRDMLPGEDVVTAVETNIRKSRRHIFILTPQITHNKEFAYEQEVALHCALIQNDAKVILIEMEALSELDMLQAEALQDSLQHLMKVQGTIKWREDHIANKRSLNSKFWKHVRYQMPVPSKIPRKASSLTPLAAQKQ
Numbers without * were called inactive; i = inactive; ! = not active in a repeat. Many of the other results were omitted from the sample, so hits are more common in it than they were.

SMILES	ST2 IL33 inh
Cc1ccc(C(=O)Nc2ccc(S(=O)(=O)Nc3ncccn3)cc2)o1	i
CCN(CC)S(=O)(=O)c1ccc(C)cc1	i
COc1cc(-c2[nH]nc3c2C(c2ccccc2Cl)C(C#N)=C(N)O3)cc(OC)c1OC (stereo not drawn)	i
COc1ccc2c(c1)c(C(=O)CN1CCOCC1)c(C)n2C	i
CCCC12CN3CC(CCC)(CN(C1)C3c1ccc(Cl)cc1)C2=O (stereo not drawn)	i
CCOC(=O)c1c(NC(=O)C(C)Oc2ccccc2Br)sc(C(C)=O)c1C (stereo not drawn)	i
CS(=O)(=O)NCCC1CN(Cc2ccnc3ccccc23)CCO1 (stereo not drawn)	i
COc1ccc(Nc2c(-c3ccco3)nc3ccc(Br)cn23)cc1	i
O=C1c2ccccc2C(=O)N1CN1CCN(c2ccc(F)cc2)CC1	i
COc1ccccc1/C=C/C1=NC(=C\C(Cl)=C\c2ccccc2)/C(=O)O1	i
O=C(c1cccc(F)c1)N1CCN(c2ccc([N+](=O)[O-])c(NCc3ccccc3)c2)CC1	36%*
COCCOC(=O)C1=C(C)NC2=C(C(=O)C(C(=O)OC)C(C)C2)C1c1ccccc1OC(C)C (stereo not drawn)	i
COc1ccccc1/C=C/C1=NC(=C\c2ccc(Cl)cc2)/C(=O)O1	i
CCOC(=O)c1sc2nc(C)nc(N3CCCC(C)C3)c2c1C (stereo not drawn)	i
O=C(NCCc1ccccc1)c1ccc2nc[nH]c2c1	i
O=C(O)c1cccc(NC(=O)c2ccc(-c3ccccc3)cc2)c1	i
O=C(CC(c1ccccc1)c1ccco1)N1CCCn2cncc2C1 (stereo not drawn)	i
Cc1cc2c3c(C)n(C)c(C)c3c(C)nn2c1	54%*
Cc1ccc(CN2CCC(CNC(=O)C3(N)CCCC3)C2)cc1C (stereo not drawn)	i
COc1ccc(NC(=O)CCC2CCCN(C(=O)c3cc(C)nn3C)C2)cc1Cl (stereo not drawn)	i
N#Cc1c(NC(=O)c2cc(-c3ccc4c(c3)OCO4)on2)sc2c1CCC2	i
COc1ccc(CCNC(C)=O)cc1	i
CC1=C(C(=O)Nc2ccc(C)cc2C)C(c2cccs2)n2nnnc2N1 (stereo not drawn)	i
Cc1ccc(N2C(=O)C3CC=CCC3C2=O)c(Br)c1 (stereo not drawn)	i
COc1cccc(CCNC(=O)C2CC23CCN(C(=O)/C=C/c2cccs2)CC3)c1 (stereo not drawn)	i
SMILES	ST2 IL33 inh
O=C(c1ccsc1)N1CCC2(CCCN(CC3CCCCC3)C2=O)C1 (stereo not drawn)	i
O=C(NC[C@H]1O[C@@H](CO)[C@@H](O)[C@H]1N1CCN(c2ccccc2)CC1)c1ccc(C(F)(F)F)cc1	i
COc1ccccc1NC(=O)CN(C)S(=O)(=O)c1ccccc1	i
O=C(/C=C/c1ccccc1)Nc1cc2ccccc2oc1=O	i
CCn1c(-c2ccc(OC)c(F)c2)csc1=Nc1ccccc1	73%*
CCCCOc1ccc(OCCCC)c2c1nc(-c1ccccc1NC)c(=O)n2C	69%*
CC1CCc2oc3cc([N+](=O)[O-])cc([N+](=O)[O-])c3c2C1 (stereo not drawn)	59%*
O=C1C=CC(=NS(=O)(=O)c2ccc(Cl)cc2)c2ccccc21	60%*
O=C(NCCCN1CCCC1)c1cccn1-c1nnc(N2CCCCC2)s1	i
CCC1CCCCN1C(=O)c1cc2c(=O)oc3ccccc3c2s1 (stereo not drawn)	i
Cc1cccc(CN(Cc2ccccc2)C(=O)c2nc(C)oc2C)n1	i
N#C/C(=C\c1ccc(F)cc1)c1nc(C2CC2)cs1	52%*
COc1ccc(C(=O)N[C@H]2C[C@@H](c3nc(-c4ccc(OC(F)(F)F)cc4)no3)N(C)C2)cc1	i
O=C(Nc1ccccc1[N+](=O)[O-])c1cccc(S(=O)(=O)N2CCCCC2)c1	43%*
COc1ccc(Cc2nc3ccc(OC(C)=O)cc3c(=O)o2)cc1	i
COCc1nc(N(C)Cc2cc(-c3cccnc3)no2)c2cnn(C)c2n1	i
Cc1cc(-c2cc(N)nc3[nH]ccc23)cnc1N	i
COc1ccc(CNC(=O)c2cc3cc4ccc(OC)cc4nc3s2)cc1	38%*
CC(C)C(=O)Nc1cccc(-c2ccn[nH]2)c1	i
Cc1cccc2oc(-c3ccc(N=Cc4cccc([N+](=O)[O-])c4O)cc3)nc12	i
CN(CCc1ccccn1)[C@H]1[C@@H]2OC[C@@H](O2)[C@@H](NC(=O)Nc2ccccc2)[C@@H]1O	i
Cc1ccc(N2CN=c3s/c(=C\c4cccnc4)c(=O)n3C2)cc1	30%*
CC(C)(C)NS(=O)(=O)c1ccc2c(c1)CCN2C(=O)C1CC1	i
Cc1ccc(NC(=O)c2cc3cc(Br)ccc3oc2=O)cc1C	i
C#CCOc1nc2c(c(=O)n(C)c(=O)n2C)n1Cc1ccccc1Cl	i
SMILES	ST2 IL33 inh
CC(=O)N(CN1C(=O)c2ccccc2C1=O)c1ccccc1C	i
O=C(NC1CC(=O)N(c2ccccc2)C1)c1ccc(Br)o1 (stereo not drawn)	i
COc1ccc(NS(=O)(=O)c2ccc(Br)s2)c(OC)c1	i
Cc1cccc(C2=N/C(=C\c3cccc([N+](=O)[O-])c3)C(=O)O2)c1	i
CC(C)N1CCC[C@H]1c1nc(-c2ccc(-n3ccnc3)nc2)no1	35%*
COc1ccc(C(=O)c2ccccc2)c(OCC(=O)N(C)C)c1	i
Cc1nc(CC(=O)N2CCc3c(cnc(C)c3CNC(=O)/C=C/c3cccs3)C2)cs1	30%*
CCCC1CCC(C(=O)Nc2ccc(Cl)cn2)CC1 (stereo not drawn)	i
Cn1c(=O)c2c(nc3n(CCCO)c(-c4ccc(F)cc4)cn23)n(C)c1=O	i
CCOC(=O)N1CCC(n2ccnc2-c2c(C)ccc3ncccc23)CC1	i
Cc1ccc(S(=O)(=O)N2CCc3ccccc32)cc1C(N)=O	i
CCOC(=O)C1C(=O)C=C(c2ccco2)CC1c1cc(OC)ccc1OC (stereo not drawn)	i
CCN(CC)C(=O)[C@@H](C)C1CC[C@@]2(C)CC[C@H](NC(=O)c3ccncc3)[C@@H](C)[C@@H]2[C@H]1O (stereo partly drawn)	49%*
CCSc1nc2c(c(=O)n1-c1ccccc1OC)SCC2	i
CCn1ncc(C(=O)NCCSc2nc3ccccc3o2)c1C	i
CCn1cnc2cc(NCc3cccc(OC)c3)ccc21	i
COc1cc(C2C(C#N)=C(N)OC(C)=C2C(=O)OC(C)C)cc(OC)c1OC (stereo not drawn)	i
CCOC(=O)CCSc1nc(C)c2cc(C)ccc2n1	i
Cc1ccc(S(N)(=O)=O)cc1NC(=O)c1cccc([N+](=O)[O-])c1	i
COC(=O)c1ccc(Oc2c(C)oc3cc(O)ccc3c2=O)cc1	i
O=C(c1c(F)cccc1Cl)N(c1ccc(F)cc1)C1C=CS(=O)(=O)C1 (stereo not drawn)	i
O=C(N[C@H]1CCN2C(=O)N(c3cccc(C(F)(F)F)c3)C(=O)[C@@H]2C1)c1ccncc1	56%*
O=C(CSc1nc2c([nH]c3ccccc32)c(=O)n1-c1cccc(Cl)c1)N1CCOCC1	35%*
Cn1c(Br)nc2c1c(=O)n(Cc1ccccc1)c(=O)n2C	i
Fc1ccc(-c2cc(C(F)(F)F)nc(NCc3cccnc3)n2)cc1	i
SMILES	ST2 IL33 inh
CCOc1ccccc1CN1CCN(Cc2ccc3nsnc3c2)CC1CCO (stereo not drawn)	i
O=C1NC(=O)/C(=C\c2ccc(OCc3ccc(I)cc3)cc2)N1	i
N#C/C(=C\c1ccccc1)c1nc(-c2ccccc2)cs1	65%*
CCOc1ccc2nc(NC(=O)C3CCCCC3)sc2c1	i
CN(C)c1ccc(/C=C2\c3cc([N+](=O)[O-])ccc3-c3c2cc([N+](=O)[O-])cc3[N+](=O)[O-])cc1	i
O=C(NC(Nc1ccc(Cl)cc1)C(Cl)(Cl)Cl)c1cccnc1 (stereo not drawn)	i
